# Source: PubChem BioAssay (Tox21)
# Several values for one entry are separate records, joined by “and”; a condition that tells them apart may be missing. Equal entries are not always repeated. Records with an inconclusive call do not appear. A call without a number means that no potency is given here. More than one record can exist for a structure, and the calls need not agree. Activity calls are given as the source filed them. Unless noted, calls follow the shape of the full dose curve.
# Columns and labels:
# [1] = Nuclear factor erythroid 2-related factor 2/antioxidant responsive element (Nrf2/ARE) small molecule agonists: qHTS cell viability counter screen in human keratinocytes (AID 1919968; active = well fitted curve in the direction sought with a large enough effect in the repeat runs; an effect the other way counts as inactive or inconclusive; also: nearly all actives have a fitted effect of over 55% in size; also: potency is read from the fitted curve at half-maximal effect)
# In short: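 KeratinoSens cells (HaCaT keratinocytes stably carrying an ARE-luciferase reporter) were seeded at 1,500 cells/well and rested 5 h at 37 C/5% CO2. They were then exposed to compounds in DMSO for 23 h. Viability was read by CellTiter-Fluor fluorescence after 1 h.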
# [2] = Nuclear factor erythroid 2-related factor 2/antioxidant responsive element (Nrf2/ARE) small molecule agonists: luciferase reporter gene qHTS assay in human keratinocytes (AID 1919969); also: nearly all actives have a fitted effect of over 35% in size; also: potency is read from the fitted curve at half-maximal effect
# [3] = target: Gonadotropin-releasing hormone receptor (Homo sapiens) (UniProt P30968); experiment: Human gonadotropin-releasing hormone receptor (GnRHR) small molecule agonists, calcium flux assay in GnRHR-HEK293 cells (AID 1920063); also: nearly all actives have a fitted effect of over 35% in size; also: potency is read from the fitted curve at half-maximal effect
# Gonadotropin-releasing hormone receptor (Homo sapiens), sequence (P30968 whole entry, looked up): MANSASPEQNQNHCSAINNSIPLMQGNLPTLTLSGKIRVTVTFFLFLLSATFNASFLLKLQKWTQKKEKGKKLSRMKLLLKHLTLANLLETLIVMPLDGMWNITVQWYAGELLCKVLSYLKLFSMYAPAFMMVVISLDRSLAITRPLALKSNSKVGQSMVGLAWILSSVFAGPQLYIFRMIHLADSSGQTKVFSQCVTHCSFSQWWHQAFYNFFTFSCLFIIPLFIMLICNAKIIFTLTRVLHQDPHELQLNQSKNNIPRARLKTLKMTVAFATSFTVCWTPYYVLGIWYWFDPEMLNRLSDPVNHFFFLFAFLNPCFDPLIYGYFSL
# In short: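 HEK293 cells stably expressing human GnRHR were plated 18 h at 37 °C, loaded with calcium dye 1 h at 37 °C, then given compound in agonist mode; fluorescence (Ex/Em 480/540) read kinetically for 3 min at 1 s intervals.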
# [4] = target: KiSS-1 receptor (Homo sapiens) (UniProt Q969F8); experiment: Human kisspeptin (KISS1R) small molecule agonists, calcium flux assay in KISS1R-HEK293 cells (AID 1920064; active = well fitted curve in the direction sought with a large enough effect in the repeat runs; an effect the other way counts as inactive or inconclusive)
# KiSS-1 receptor (Homo sapiens), sequence (Q969F8 whole entry, looked up): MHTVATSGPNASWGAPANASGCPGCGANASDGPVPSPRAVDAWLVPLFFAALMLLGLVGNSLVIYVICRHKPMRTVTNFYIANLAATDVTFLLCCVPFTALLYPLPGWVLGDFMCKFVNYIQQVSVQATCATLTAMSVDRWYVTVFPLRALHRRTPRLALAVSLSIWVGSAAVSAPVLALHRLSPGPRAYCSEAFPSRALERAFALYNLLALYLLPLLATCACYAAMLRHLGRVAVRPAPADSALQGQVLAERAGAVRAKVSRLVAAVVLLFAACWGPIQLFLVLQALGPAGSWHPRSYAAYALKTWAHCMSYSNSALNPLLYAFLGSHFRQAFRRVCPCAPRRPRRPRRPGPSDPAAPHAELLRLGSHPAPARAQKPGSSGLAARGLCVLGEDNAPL
# In short: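 HEK293 cells stably expressing human KISS1R were plated 18 h at 37 °C, loaded with calcium dye for 1 h at 37 °C, then given compound by pin tool. Fluorescence (Ex/Em 480/540) was read kinetically for 3 min.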
# [5] = G protein-coupled receptor (GPCR) small molecule agonists, calcium flux assay: HEK293 wild type cell line counter screen (AID 1920065)
# In short: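 Cells were plated and cultured 18 h at 37 C/5% CO2, then loaded with calcium dye for 1 h at 37 C. Compounds in DMSO were pin-transferred in agonist mode, and fluorescence (Ex/Em 480/540) was read kinetically for 3 min at 1 s intervals.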
# [6] = p53 small molecule agonists, cell-based qHTS assay with human liver microsomes (AID 1963577);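 also: p53 response element beta-lactamase reporter cells with liver microsomes plus NADPH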
# In short: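 Metabolically competent format: test substances, human liver microsomes and NADPH (both 0.5 mg/mL final) incubated with p53RE-bla cells 16 h at 37 C. Beta-lactamase reporter signal then quantified by fluorescence.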
# [7] = p53 small molecule agonists, cell-based qHTS assay with rat liver microsomes (AID 1963578)
# In short: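 Each plate received p53RE-bla cells, then compound, then rat liver microsomes and NADPH (both 0.5 mg/mL final). Plates were held 16 h at 37 C, and beta-lactamase activity was detected with LiveBLAzer over 2 h.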
# [8] = p53 small molecule agonists, cell-based qHTS assay with human liver microsomes: qHTS cell viability counter screen (AID 1963579); also: nearly all actives have a fitted effect of over 45% in size
# In short: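 Tox21 library compounds, delivered from DMSO stocks, were tested on p53RE-bla cells together with 0.5 mg/mL human liver microsomes and 0.5 mg/mL NADPH (final) over 16 h at 37 C; CellTiter-Glo luminescence served as the cytotoxicity measure.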
# [9] = p53 small molecule agonists, cell-based qHTS assay with rat liver microsomes: qHTS cell viability counter screen (AID 1963580); also: nearly all actives have a fitted effect of over 45% in size
# In short: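 Viability is assessed in parallel with the p53 reporter read: HCT-116 p53RE-bla cells receive compounds plus rat microsomes and NADPH (0.5 mg/mL final apiece), incubate 16 h at 37 C, and then CellTiter-Glo luminescence is recorded.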
# [10] = p53 small molecule agonists, cell-based qHTS assay: qHTS cell viability counter screen (AID 1963581); also: nearly all actives have a fitted effect of over 45% in size
# In short: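 p53RE-bla HCT-116 cells were exposed to compounds for 16 h at 37 C; after the beta-lactamase FRET read in the same wells, CellTiter-Glo was added and luminescence (intracellular ATP) read after 30 min at room temperature.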
# [11] = p53 small molecule agonists, cell-based qHTS assay (AID 1963582; active = well fitted activation curve with a large enough effect in the signal ratio in the repeat runs, not every such curve was filed as active; the % refers to the signal ratio)
# In short: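 p53RE-bla beta-lactamase reporter cells rested 5 h at 37 C/5% CO2, then received compounds in DMSO by pin transfer and were incubated 16 h at 37 C. LiveBLAzer B/G FRET substrate was loaded for 2 h at room temperature before fluorescence reading.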
# [12] = cAMP Responsive Elements (CRE) small molecule agonists, cell-based qHTS assay (AID 1963590)
# In short: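 CRE-bla HEK 293T cells in DMEM with 10% dialyzed FBS, NEAA, pyruvate and 25 mM HEPES were plated 18 h at 37 C/5% CO2, then exposed to compounds in DMSO for 3 h before LiveBLAzer B/G FRET substrate addition.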
# [13] = target: Beta-2 adrenergic receptor (Homo sapiens) (UniProt P07550); experiment: Adrenergic beta2 receptor (ADRB2) small molecule antagonists, cell-based qHTS assay (AID 1963592); also: series mostly up to about 92 µM; nearly all actives have a fitted effect of over 50% in size
# Beta-2 adrenergic receptor (Homo sapiens), sequence (P07550 whole entry, looked up): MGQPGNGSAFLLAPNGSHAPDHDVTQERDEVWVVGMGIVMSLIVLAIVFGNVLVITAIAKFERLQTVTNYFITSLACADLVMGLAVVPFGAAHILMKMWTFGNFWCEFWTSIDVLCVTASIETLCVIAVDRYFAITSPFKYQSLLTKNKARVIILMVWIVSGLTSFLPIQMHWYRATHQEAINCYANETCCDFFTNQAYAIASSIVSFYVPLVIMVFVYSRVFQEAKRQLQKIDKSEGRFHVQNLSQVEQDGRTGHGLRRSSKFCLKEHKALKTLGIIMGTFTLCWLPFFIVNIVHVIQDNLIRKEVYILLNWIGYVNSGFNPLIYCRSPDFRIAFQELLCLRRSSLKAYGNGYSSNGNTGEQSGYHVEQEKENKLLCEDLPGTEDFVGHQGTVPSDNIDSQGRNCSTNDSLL
# In short: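 Cells (CHO, stable ADRB2 overexpression) incubated 18-20hr at 37C; compounds added from DMSO; agonist mix (1nM isoproterenol, 100uM IBMX, 25uM Ro-20-1724) added; 0.5hr RT; d2-cAMP and anti-cAMP-cryptate added; 1hr RT; 665/615 nm read.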
# [14] = target: Beta-2 adrenergic receptor (Homo sapiens) (UniProt P07550); experiment: Adrenergic beta2 receptor (ADRB2) small molecule agonists, cell-based qHTS assay (AID 1963593);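 also: CHO cells stably overexpressing human ADRB2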
# In short: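 CHO cells stably over-expressing ADRB2 were plated overnight at 37C, then dosed with compounds plus a stimulation mix containing 100uM IBMX and 25uM Ro-20-1724 for 0.5hr at room temperature. cAMP was measured by HTRF competition, 1hr.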
# [15] = target: D(2) dopamine receptor (Homo sapiens) (UniProt P14416); experiment: Dopamine D2 receptor (DRD2) small molecule agonists, cell-based qHTS assay (AID 1963594); also: nearly all actives have a fitted effect of over 35% in size
# D(2) dopamine receptor (Homo sapiens), sequence (P14416 whole entry, looked up): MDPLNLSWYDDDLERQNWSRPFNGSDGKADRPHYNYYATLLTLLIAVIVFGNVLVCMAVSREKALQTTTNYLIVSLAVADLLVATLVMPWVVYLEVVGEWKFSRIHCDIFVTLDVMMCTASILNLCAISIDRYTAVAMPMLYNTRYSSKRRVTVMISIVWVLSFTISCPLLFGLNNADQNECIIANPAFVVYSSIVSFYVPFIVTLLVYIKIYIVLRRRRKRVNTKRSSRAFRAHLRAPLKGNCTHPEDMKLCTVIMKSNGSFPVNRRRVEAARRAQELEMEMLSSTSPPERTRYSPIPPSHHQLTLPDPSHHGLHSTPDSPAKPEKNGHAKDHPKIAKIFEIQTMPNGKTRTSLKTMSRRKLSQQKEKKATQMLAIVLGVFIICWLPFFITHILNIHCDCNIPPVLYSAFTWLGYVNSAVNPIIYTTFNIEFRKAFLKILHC
# In short: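 HEK293 cells stably expressing human DRD2, pre-treated with PDE inhibitor Ro20-1724 (0.1 mM final) and compound 10 min at room temperature, then stimulated with NKH477 (200nM […]) for 30 min. cAMP read by HTRF (665/620 nm).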
# [16] = target: D(2) dopamine receptor (Homo sapiens) (UniProt P14416); experiment: Dopamine D2 receptor (DRD2) small molecule antagonists, cell-based qHTS assay (AID 1963595; active = well fitted inhibition curve with a large enough effect in the signal ratio in the repeat runs, with a control signal flat; the % refers to the signal ratio; also: potency is read from the fitted curve at half-maximal effect)
# In short: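 Antagonist mode in DRD2-HEK293 cells: after compound addition with 0.1 mM Ro20-1724, cells received quinpirole (12 nM) and NKH477 (200 nM) for 30 min at room temperature; HTRF cAMP read after 1 h detection.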
# [17] = cAMP Responsive Elements (CRE) small molecule antagonists, cell-based qHTS assay (AID 1963591; active = well fitted inhibition curve with a large enough effect in the signal ratio in the repeat runs, not every such curve was filed as active; the % refers to the signal ratio)
# In short: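 CRE-bla HEK293T cells were plated 18 h at 37 °C/5% CO2, pinned with compound in DMSO, then stimulated with NKH477 at 0.25 uM final for 3 h. LiveBLAzer B/G FRET substrate was added and plates incubated 2 h at room temperature.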
# [18] = target: 5-hydroxytryptamine receptor 2A (Homo sapiens) (UniProt P28223); experiment: 5-hydroxytryptamine receptor 2A (HTR2A) small molecule agonists, cell-based qHTS assay (AID 1963587); also: nearly all actives have a fitted effect of over 30% in size; also: potency is read from the fitted curve at half-maximal effect
# 5-hydroxytryptamine receptor 2A (Homo sapiens), sequence (P28223 whole entry, looked up): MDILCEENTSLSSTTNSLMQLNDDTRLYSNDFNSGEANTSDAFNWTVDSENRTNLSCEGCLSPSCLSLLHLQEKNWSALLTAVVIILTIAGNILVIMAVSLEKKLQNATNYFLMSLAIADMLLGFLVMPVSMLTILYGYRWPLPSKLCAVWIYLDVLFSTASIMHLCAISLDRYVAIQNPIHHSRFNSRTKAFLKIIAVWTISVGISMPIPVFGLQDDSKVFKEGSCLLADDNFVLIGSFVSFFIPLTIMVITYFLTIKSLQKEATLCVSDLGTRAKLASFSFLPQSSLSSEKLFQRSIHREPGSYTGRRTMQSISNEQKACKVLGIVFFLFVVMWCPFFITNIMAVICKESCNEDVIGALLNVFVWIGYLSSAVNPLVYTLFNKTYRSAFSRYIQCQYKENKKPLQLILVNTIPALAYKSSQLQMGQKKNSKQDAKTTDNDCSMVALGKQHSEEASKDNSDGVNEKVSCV
# In short: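 CHO cells stably expressing human HTR2A, plated 18 h, loaded with calcium dye 1 h at 37 C. Agonist mode: compounds added and intracellular calcium fluorescence recorded kinetically for 2 min at 1 sec intervals.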
# [19] = target: Muscarinic acetylcholine receptor M1 (Homo sapiens) (UniProt P11229); experiment: Cholinergic receptor muscarinic 1 (CHRM1) small molecule antagonists, cell-based qHTS assay (AID 1963588); also: nearly all actives have a fitted effect of over 40% in size
# Muscarinic acetylcholine receptor M1 (Homo sapiens), sequence (P11229 whole entry, looked up): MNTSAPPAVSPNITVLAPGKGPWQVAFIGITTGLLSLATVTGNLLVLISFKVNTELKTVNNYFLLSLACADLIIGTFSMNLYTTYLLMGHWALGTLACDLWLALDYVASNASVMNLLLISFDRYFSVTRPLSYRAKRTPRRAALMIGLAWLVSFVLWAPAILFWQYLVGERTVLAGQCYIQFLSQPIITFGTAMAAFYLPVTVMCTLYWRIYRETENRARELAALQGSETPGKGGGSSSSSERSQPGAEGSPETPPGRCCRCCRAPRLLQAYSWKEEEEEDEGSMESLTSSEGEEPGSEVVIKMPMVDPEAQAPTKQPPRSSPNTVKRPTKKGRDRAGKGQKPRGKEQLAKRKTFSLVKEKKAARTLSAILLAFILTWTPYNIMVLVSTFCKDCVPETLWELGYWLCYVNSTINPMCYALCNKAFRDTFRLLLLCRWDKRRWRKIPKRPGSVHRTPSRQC
# In short: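 CHRM1-CHO calcium-flux assay, antagonist mode. Cells were seeded 18 h, dye-loaded 1 h at 37 C and given compound for 5 min at RT, then acetylcholine was added at 50nM. FDSS fluorescence was read 3 min; 15 concentrations, three runs.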
# [20] = target: Muscarinic acetylcholine receptor M1 (Homo sapiens) (UniProt P11229); experiment: Cholinergic receptor muscarinic 1 (CHRM1) small molecule agonists, cell-based qHTS assay (AID 1963589); also: nearly all actives have a fitted effect of over 35% in size
# In short: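 CHO cells stably expressing human CHRM1, seeded 18 h at 37 C/5% CO2, dye-loaded 1 h at 37 C, then given compound in agonist mode; intracellular calcium fluorescence read kinetically at 1 s intervals. Fifteen concentrations, three independent runs.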
structure (smiles),measurement,setting,value
Cc1ccnc2c1NC(=O)c1cccnc1N2C1CC1,Potency,[1],inactive
same,Potency,[2],inactive
same,Potency,[3],inactive
same,Potency,[4],inactive
same,Potency,[5],inactive
same,Potency,[6],inactive
same,Potency,[7],inactive
same,Potency,[8],inactive
same,Potency,[9],inactive
same,Potency,[10],inactive
same,Potency,[11],inactive
same,Potency,[12],inactive
same,Potency,[13],inactive
same,Potency,[14],inactive
same,Potency,[15],inactive
same,Potency,[16],inactive
CC[C@H](C)C(=O)O[C@H]1C[C@@H](C)C=C2C=C[C@H](C)[C@H](CC[C@@H]3C[C@@H](O)CC(=O)O3)[C@H]21,Potency,[1],69.6 µM (active) and inactive
same,Potency,[2],inactive
same,Potency,[3],inactive
same,Potency,[4],inactive
same,Potency,[5],inactive
same,Potency,[6],inactive
same,Potency,[7],inactive
same,Potency,[8],inactive
same,Potency,[9],inactive
same,Potency,[10],inactive
same,Potency,[11],inactive
same,Potency,[12],inactive
same,Potency,[17],inactive
same,Potency,[13],inactive
same,Potency,[15],inactive
same,Potency,[16],inactive
NC(=O)NC1NC(=O)NC1=O (stereo not drawn),Potency,[1],inactive
same,Potency,[2],inactive
same,Potency,[3],inactive
same,Potency,[4],inactive
same,Potency,[5],inactive
same,Potency,[6],inactive
same,Potency,[7],inactive
same,Potency,[8],inactive
same,Potency,[9],inactive
same,Potency,[10],inactive
same,Potency,[18],inactive
same,Potency,[19],inactive
same,Potency,[20],inactive
same,Potency,[12],inactive
same,Potency,[17],inactive
same,Potency,[13],inactive
same,Potency,[14],inactive
same,Potency,[15],inactive
same,Potency,[16],inactive
COCCOC(=O)c1ccccc1C(=O)OCCOC,Potency,[1],inactive
same,Potency,[2],inactive
same,Potency,[3],inactive
same,Potency,[4],inactive
same,Potency,[5],inactive
same,Potency,[6],inactive
same,Potency,[7],inactive
same,Potency,[8],inactive
same,Potency,[9],inactive
same,Potency,[10],inactive
same,Potency,[18],inactive
same,Potency,[19],inactive
same,Potency,[20],inactive
same,Potency,[12],inactive
same,Potency,[17],inactive
same,Potency,[13],inactive
same,Potency,[15],inactive
same,Potency,[16],inactive
CNC[C@H](O)c1ccc(O)c(O)c1,Potency,[1],inactive
same,Potency,[2],inactive
same,Potency,[3],110 nM (active) and 233 nM (active)
same,Potency,[4],inactive
same,Potency,[5],inactive
same,Potency,[6],inactive
same,Potency,[7],inactive
same,Potency,[8],inactive
same,Potency,[9],inactive
same,Potency,[10],inactive
same,Potency,[11],inactive
same,Potency,[17],inactive
same,Potency,[15],inactive
same,Potency,[16],13 µM (active)
Cc1ccccc1Cl,Potency,[1],inactive
same,Potency,[2],inactive
same,Potency,[3],inactive
same,Potency,[4],inactive
same,Potency,[5],inactive
same,Potency,[6],inactive
same,Potency,[7],inactive
same,Potency,[8],inactive
same,Potency,[9],inactive
same,Potency,[10],inactive
same,Potency,[18],inactive
same,Potency,[19],inactive
same,Potency,[20],inactive
same,Potency,[12],inactive
same,Potency,[14],inactive
same,Potency,[15],inactive
same,Potency,[16],inactive
O=[Se](O)O,Potency,[1],inactive
same,Potency,[2],inactive and 5.23 µM (active)
same,Potency,[3],inactive
same,Potency,[4],inactive
same,Potency,[5],inactive
same,Potency,[6],inactive
same,Potency,[7],inactive
same,"activity change, negative = cytotoxicity",[8],-2.48% [at 13.5 µM] (inactive)
same,Potency,[9],inactive
same,Potency,[10],inactive
same,Potency,[18],19.5 µM (active)
same,activation,[18],-0.26% [at 15.9 µM] (inactive)
same,Potency,[19],inactive
same,Potency,[20],inactive
same,"activity change, negative = inhibition",[17],2.98% [at 18.9 µM] (inactive)
same,Potency,[13],inactive
same,Potency,[15],inactive
same,Potency,[16],inactive
